# Reference: PubChem BioAssay (EPA / NIEHS)
# Results filed as inconclusive are left out. Activity calls are given as the source filed them. Rule for the calls, unless noted: active = hit-call score of the fitted dose curve at least 0.9, where 1 is the maximum; inconclusive = response in the unintended direction; inactive = score below 0.9.
# Tests used:
# [1] = ATG_VDRE_CIS: Attagene CIS-FACTORIAL HepG2 Assay for human Vitamin D Receptor Element (VDRE) (AID 2282968; active = hit-call score of the fitted dose curve at least 0.9, where 1 is the maximum; inactive = score below 0.9); conditions: HepG2 VDRE cis-reporter transcription, actives raise or lower the signal
# How it was run: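 Transient MRTU transfection of HepG2, 24 h compound exposure. Readout: reporter transcripts via RT-PCR and capillary electrophoresis, fluorescence. Bidirectional fit vs DMSO.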
# [2] = molecular target: Steroid hormone receptor ERR1 (Homo sapiens) (UniProt P11474); assay: ATG_ERRa_TRANS: Attagene TRANS-FACTORIAL HepG2 Assay for human Estrogen-Related Receptor alpha (ERRa) (AID 2282971); conditions: HepG2 Attagene TRANS reporter, ERRa transactivation
# How it was run: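 Reporter transcript induction was quantified by RT-PCR and capillary electrophoresis of FAM-labelled, HpaI-cut products after 24 h treatment of HepG2 cells carrying transiently transfected GAL4-UAS reporter units and an exogenous ERRa-Gal4 fusion; activity scored as increase over DMSO.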
# [3] = molecular target: X-box-binding protein 1 (Homo sapiens) (UniProt P17861); assay: ATG_Xbp1_CIS: Attagene CIS-FACTORIAL HepG2 Assay for human X-box Binding Protein 1 (XBP1) (AID 2282972; active = hit-call score of the fitted dose curve at least 0.9, where 1 is the maximum; inactive = score below 0.9); conditions: HepG2 XBP1 cis-element reporter, Attagene multiplex; actives raise or lower the signal
# How it was run: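 Read-out: fluorescent reporter mRNA fragments resolved by capillary electrophoresis after RT-PCR. Human HepG2 liver cells carried transfected cis-promoter reporter units and were exposed to chemicals for 24 hours. Gain or loss of signal fitted relative to DMSO baseline.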
# [4] = ATG_M_19_TRANS: Attagene TRANS-FACTORIAL HepG2 Assay for M19 Transcription Factor (Internal Marker) (AID 2282974); conditions: HepG2 Attagene TRANS-FACTORIAL M19 internal marker reporter
# How it was run: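 Cells: human HepG2, transiently transfected with multiplexed reporter transcription units. Exposure: 24 h. Detection: RT-PCR of reporter mRNA with capillary electrophoresis. Analysis: gain-of-signal vs DMSO.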
# [5] = molecular target: Estrogen receptor (Homo sapiens) (UniProt P03372); assay: ATG_ERa_TRANS: Attagene TRANS-FACTORIAL HepG2 Assay for human Estrogen Receptor alpha (ERa) (AID 2282970); conditions: HepG2 Attagene TRANS ERa GAL4 reporter, mRNA
# How it was run: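 Liver-derived HepG2 cells expressing chimeric nuclear receptor-Gal4 proteins from transient transfection were exposed for 24 hours. Gain of reporter mRNA signal versus DMSO, read by capillary electrophoresis of FAM-labelled PCR products, was recorded.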
# [6] = molecular target: Estrogen-related receptor gamma (Homo sapiens) (UniProt P62508); assay: ATG_ERRg_TRANS: Attagene TRANS-FACTORIAL HepG2 Assay for human Estrogen-Related Receptor gamma (ERRg) (AID 2282977); conditions: HepG2 Attagene TRANS reporter, ERRg transactivation;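 note: hits increase reporter signal over DMSO so potencies reflect activators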
# How it was run: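 Readout: fluorescent reporter-mRNA fragments resolved by capillary electrophoresis after RT-PCR and HpaI cut. Cells: transiently transfected HepG2 carrying GAL4-UAS reporters driven by exogenous NR-Gal4 chimeras, dosed 24 h. Activity fitted upward relative to DMSO baseline.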
# [7] = ATG_GAL4_TRANS: Attagene TRANS-FACTORIAL HepG2 Assay for GAL4 (Internal Marker) (AID 2282976); conditions: HepG2 Attagene TRANS GAL4 internal marker reporter
# How it was run: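 First, HepG2 cells were transfected with reporter units under GAL4-UAS control. Next, they were treated with chemical for 24 h. Finally, RNA was reverse-transcribed, PCR-amplified, FAM-labelled and resolved by capillary electrophoresis, with induction scored against DMSO.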
# [8] = molecular target: Androgen receptor (Homo sapiens) (UniProt P10275); assay: ATG_AR_TRANS: Attagene TRANS-FACTORIAL HepG2 Assay for human Androgen Receptor (AR) (AID 2282973); conditions: HepG2 Attagene TRANS-FACTORIAL AR reporter transcription
# How it was run: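 Steps: transfect HepG2 with multiple GAL4-UAS reporter transcription units (TRANS format, exogenous NR-Gal4 protein); dose 24 h; isolate RNA, reverse-transcribe, PCR-amplify, FAM-label, HpaI-digest; resolve by capillary electrophoresis. Positive direction vs DMSO.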
# [9] = molecular target: Glucocorticoid receptor (Homo sapiens) (UniProt P04150); assay: ATG_GR_TRANS: Attagene TRANS-FACTORIAL HepG2 Assay for human Glucocorticoid Receptor (GR) (AID 2282978); conditions: HepG2 Attagene TRANS GR reporter, mRNA transcription;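 note: activators score as hits since higher reporter transcript over DMSO is fitted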
# How it was run: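 In this trans-factorial format, exogenous NR-GAL4 chimeric proteins in transfected HepG2 cells regulate GAL4-UAS reporter transcription. After 24 h treatment, reporter mRNA induction relative to DMSO is read by RT-PCR and capillary electrophoresis.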
# [10] = molecular target: Nuclear receptor subfamily 1 group I member 3 (Homo sapiens) (UniProt Q14994); assay: ATG_CAR_TRANS: Attagene TRANS-FACTORIAL HepG2 Assay for human Constitutive Androstane Receptor (CAR) (AID 2282969); conditions: HepG2 Attagene TRANS-FACTORIAL CAR reporter;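 note: activators raise reporter mRNA above DMSO so AC50 marks induction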
# How it was run: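 Transiently transfected HepG2, multiplex TRANS reporters (CAR-Gal4 chimera driving GAL4-UAS reporter). 24 h dosing. Readout: reporter transcript by RT-PCR + capillary electrophoresis, fluorescence intensity; positive direction vs DMSO.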
# Sequence of X-box-binding protein 1 (Homo sapiens) (P17861 whole entry, looked up, the tested form may be a part): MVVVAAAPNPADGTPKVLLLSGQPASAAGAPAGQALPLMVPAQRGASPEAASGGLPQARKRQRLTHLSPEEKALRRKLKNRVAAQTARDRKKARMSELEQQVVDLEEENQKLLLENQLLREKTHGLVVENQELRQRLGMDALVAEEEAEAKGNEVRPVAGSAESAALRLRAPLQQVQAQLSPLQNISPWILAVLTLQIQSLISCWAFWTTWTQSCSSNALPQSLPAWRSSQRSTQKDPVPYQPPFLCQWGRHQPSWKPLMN
# Sequence of Steroid hormone receptor ERR1 (Homo sapiens) (P11474 whole entry, looked up, the tested form may be a part): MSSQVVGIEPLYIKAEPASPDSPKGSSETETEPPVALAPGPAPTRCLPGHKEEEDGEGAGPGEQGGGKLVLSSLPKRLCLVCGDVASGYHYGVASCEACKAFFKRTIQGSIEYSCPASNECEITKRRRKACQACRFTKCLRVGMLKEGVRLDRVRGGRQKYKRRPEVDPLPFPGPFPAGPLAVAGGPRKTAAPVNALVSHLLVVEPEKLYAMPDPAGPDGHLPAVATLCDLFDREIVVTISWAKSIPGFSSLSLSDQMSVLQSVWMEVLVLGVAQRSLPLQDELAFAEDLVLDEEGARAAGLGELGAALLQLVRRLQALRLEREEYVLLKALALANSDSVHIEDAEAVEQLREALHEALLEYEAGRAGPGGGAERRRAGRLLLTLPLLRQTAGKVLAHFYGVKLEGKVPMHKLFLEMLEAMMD
# Sequence of Glucocorticoid receptor (Homo sapiens) (P04150 whole entry, looked up, the tested form may be a part): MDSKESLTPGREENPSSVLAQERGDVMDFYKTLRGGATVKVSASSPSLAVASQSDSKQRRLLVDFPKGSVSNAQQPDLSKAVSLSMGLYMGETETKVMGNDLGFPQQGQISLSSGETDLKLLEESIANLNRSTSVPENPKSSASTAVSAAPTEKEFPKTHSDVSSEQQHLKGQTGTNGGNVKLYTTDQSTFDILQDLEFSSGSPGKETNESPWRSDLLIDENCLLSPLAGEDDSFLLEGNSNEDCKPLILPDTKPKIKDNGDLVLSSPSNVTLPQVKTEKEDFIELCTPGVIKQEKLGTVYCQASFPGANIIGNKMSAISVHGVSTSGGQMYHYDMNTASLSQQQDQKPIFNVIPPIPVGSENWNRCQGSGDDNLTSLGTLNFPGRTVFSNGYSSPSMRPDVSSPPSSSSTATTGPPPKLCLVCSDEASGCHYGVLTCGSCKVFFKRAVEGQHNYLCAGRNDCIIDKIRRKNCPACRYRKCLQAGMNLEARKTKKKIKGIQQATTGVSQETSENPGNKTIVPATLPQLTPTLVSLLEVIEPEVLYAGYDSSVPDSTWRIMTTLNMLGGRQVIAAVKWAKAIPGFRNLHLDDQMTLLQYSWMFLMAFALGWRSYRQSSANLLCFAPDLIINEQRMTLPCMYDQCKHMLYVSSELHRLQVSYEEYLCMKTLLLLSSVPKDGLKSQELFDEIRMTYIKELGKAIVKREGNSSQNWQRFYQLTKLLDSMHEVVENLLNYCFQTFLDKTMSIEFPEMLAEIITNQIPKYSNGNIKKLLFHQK
# Sequence of Estrogen-related receptor gamma (Homo sapiens) (P62508 whole entry, looked up, the tested form may be a part): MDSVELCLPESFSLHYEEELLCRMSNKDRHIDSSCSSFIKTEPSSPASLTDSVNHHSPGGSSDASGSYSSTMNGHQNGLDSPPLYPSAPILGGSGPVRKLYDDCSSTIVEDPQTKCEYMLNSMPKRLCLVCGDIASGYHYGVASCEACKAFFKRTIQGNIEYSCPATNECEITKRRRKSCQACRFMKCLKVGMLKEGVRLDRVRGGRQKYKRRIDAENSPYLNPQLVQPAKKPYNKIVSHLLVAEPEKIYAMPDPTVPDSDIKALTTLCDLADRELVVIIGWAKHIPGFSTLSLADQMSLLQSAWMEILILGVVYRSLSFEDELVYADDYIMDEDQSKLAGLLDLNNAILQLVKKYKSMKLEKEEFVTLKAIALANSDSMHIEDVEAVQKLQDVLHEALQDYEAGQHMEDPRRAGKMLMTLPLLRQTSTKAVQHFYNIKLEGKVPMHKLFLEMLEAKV
# Sequence of Androgen receptor (Homo sapiens) (P10275 whole entry, looked up, the tested form may be a part): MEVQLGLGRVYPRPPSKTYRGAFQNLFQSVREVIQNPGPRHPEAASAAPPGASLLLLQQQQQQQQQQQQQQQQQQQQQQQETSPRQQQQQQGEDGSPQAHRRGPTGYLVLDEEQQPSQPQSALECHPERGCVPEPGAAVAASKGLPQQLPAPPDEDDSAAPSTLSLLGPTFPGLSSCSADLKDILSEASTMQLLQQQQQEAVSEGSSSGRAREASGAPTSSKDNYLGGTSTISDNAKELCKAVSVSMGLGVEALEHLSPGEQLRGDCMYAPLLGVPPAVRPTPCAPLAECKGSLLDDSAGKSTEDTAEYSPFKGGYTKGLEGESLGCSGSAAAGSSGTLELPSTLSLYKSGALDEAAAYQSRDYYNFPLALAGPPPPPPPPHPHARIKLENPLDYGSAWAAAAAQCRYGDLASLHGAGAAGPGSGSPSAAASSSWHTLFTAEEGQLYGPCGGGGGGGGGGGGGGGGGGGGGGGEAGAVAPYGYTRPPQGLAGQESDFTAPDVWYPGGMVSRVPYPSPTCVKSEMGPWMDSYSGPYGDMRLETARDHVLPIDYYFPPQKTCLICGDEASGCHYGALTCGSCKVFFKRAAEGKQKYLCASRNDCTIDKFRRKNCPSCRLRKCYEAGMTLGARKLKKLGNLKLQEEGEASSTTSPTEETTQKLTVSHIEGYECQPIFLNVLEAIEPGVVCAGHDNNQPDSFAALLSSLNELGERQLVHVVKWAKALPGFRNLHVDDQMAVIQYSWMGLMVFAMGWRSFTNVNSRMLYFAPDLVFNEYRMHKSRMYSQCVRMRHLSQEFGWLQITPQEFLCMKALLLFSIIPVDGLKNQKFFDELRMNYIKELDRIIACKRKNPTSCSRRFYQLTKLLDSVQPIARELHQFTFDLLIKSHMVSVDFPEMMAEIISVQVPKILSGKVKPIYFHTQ
# Sequence of Estrogen receptor (Homo sapiens) (P03372 whole entry, looked up, the tested form may be a part): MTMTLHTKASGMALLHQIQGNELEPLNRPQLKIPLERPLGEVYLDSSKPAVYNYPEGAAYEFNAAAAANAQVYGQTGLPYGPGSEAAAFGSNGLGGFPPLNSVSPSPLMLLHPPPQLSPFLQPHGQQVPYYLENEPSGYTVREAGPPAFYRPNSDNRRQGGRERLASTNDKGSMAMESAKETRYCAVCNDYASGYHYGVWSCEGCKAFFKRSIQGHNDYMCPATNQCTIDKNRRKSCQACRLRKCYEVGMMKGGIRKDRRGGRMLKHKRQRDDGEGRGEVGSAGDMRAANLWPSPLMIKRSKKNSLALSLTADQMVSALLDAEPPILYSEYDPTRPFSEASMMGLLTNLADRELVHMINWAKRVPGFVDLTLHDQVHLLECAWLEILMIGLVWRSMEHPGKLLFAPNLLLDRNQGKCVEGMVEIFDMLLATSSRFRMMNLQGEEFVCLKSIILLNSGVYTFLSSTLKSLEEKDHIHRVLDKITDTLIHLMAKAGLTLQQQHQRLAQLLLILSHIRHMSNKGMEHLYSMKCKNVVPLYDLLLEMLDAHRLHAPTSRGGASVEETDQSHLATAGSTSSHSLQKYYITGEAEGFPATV
# Sequence of Nuclear receptor subfamily 1 group I member 3 (Homo sapiens) (Q14994 whole entry, looked up, the tested form may be a part): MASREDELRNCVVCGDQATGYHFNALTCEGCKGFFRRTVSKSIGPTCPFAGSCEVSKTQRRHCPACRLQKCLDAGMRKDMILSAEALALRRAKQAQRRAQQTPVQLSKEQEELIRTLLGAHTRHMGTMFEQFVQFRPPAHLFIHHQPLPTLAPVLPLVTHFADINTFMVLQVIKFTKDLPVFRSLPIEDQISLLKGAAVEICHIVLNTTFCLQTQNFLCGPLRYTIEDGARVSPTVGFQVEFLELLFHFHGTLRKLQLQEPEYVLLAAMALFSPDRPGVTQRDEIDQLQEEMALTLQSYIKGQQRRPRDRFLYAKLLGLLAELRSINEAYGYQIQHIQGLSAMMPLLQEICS
smiles,measurement,setting,value
Clc1cc(C(Cl)(Cl)Cl)cnc1Cl,outcome,[1],inactive
same,outcome,[2],inactive
same,outcome,[3],inactive
same,outcome,[4],inactive
O=C/C(Cl)=C(/Cl)C(=O)O,AC50,[1],74.3 µM (active)
same,AC50,[5],156 µM (active)
same,outcome,[3],inactive
same,outcome,[6],inactive
CCOP(=O)(OCC)OC(=CCl)c1ccc(Cl)cc1Cl,AC50,[1],1.83 µM (active)
same,AC50,[5],26 µM (active)
same,outcome,[3],inactive
same,outcome,[4],inactive
same,outcome,[7],inactive
Clc1cccc(Cl)c1Cl,outcome,[1],inactive
same,outcome,[2],inactive
same,outcome,[3],inactive
O=S1(=O)OC(c2cc(Br)c(O)c(Br)c2)(c2cc(Br)c(O)c(Br)c2)c2ccccc21,outcome,[1],inactive
same,outcome,[5],inactive
same,outcome,[8],inactive
CCCCCCCCCCBr,outcome,[1],inactive
same,AC50,[5],33.3 µM (active)
same,outcome,[3],inactive
same,outcome,[4],inactive
same,outcome,[6],inactive
same,outcome,[9],inactive
O=C(Cc1ccccc1)OCCc1ccccc1,outcome,[1],inactive
same,outcome,[5],inactive
same,outcome,[7],inactive
same,outcome,[9],inactive
C=C(C)C(=O)OCC(CC)CCCC (configuration not stated),outcome,[1],inactive
same,outcome,[5],inactive
same,outcome,[3],inactive
same,outcome,[7],inactive
same,outcome,[6],inactive
N#Cc1ccc(Cl)cc1,outcome,[1],inactive
same,outcome,[2],inactive
same,outcome,[3],inactive
same,outcome,[4],inactive
FC(F)OCC(F)(F)C(F)(F)F,outcome,[1],inactive
same,outcome,[2],inactive
same,outcome,[3],inactive
same,outcome,[7],inactive
CCOC(=O)OC1=C(c2cc(C)ccc2C)C(=O)NC12CCC(OC)CC2 (configuration not stated),outcome,[1],inactive
same,outcome,[5],inactive
same,outcome,[3],inactive
same,outcome,[9],inactive
CC(O)(CS(=O)(=O)c1ccc(F)cc1)C(=O)Nc1ccc(C#N)c(C(F)(F)F)c1 (configuration not stated),AC50,[1],32.3 µM (active)
same,outcome,[2],inactive
same,outcome,[3],inactive
same,outcome,[4],inactive
same,outcome,[7],inactive
same,outcome,[9],inactive
C=CCc1ccccc1O,outcome,[1],inactive
same,AC50,[5],48.6 µM (active)
same,outcome,[3],inactive
same,outcome,[4],inactive
same,outcome,[7],inactive
same,outcome,[9],inactive
CC(=Cc1ccccc1)[N+](=O)[O-],outcome,[1],inactive
same,outcome,[5],inactive
same,AC50,[3],11.1 µM (active)
same,outcome,[6],inactive
Cc1cc(C(C)(C)c2ccc(O)c(C)c2)ccc1O,AC50,[1],13.7 µM (active)
same,outcome,[2],inactive
same,AC50,[3],36.4 µM (active)
same,outcome,[8],inactive
same,outcome,[9],inactive
OCC(c1ccc(Cl)cc1)c1ccc(Cl)cc1,outcome,[1],inactive
same,outcome,[5],inactive
same,AC50,[3],56.3 µM (active)
same,outcome,[9],inactive
O=CCCl,AC50,[1],32.3 µM (active)
same,AC50,[3],24.7 µM (active)
C=CCOC(F)(C(F)(F)F)C(F)(F)F,outcome,[1],inactive
same,outcome,[2],inactive
same,outcome,[3],inactive
same,outcome,[8],inactive
same,outcome,[7],inactive
same,outcome,[9],inactive
CCCCCCCCCCCCBr,outcome,[1],inactive
same,outcome,[5],inactive
same,outcome,[3],inactive
same,outcome,[7],inactive
same,outcome,[9],inactive
CCCCCCCCCCCCN(C)C,AC50,[1],33.4 µM (active)
same,outcome,[5],inactive
same,AC50,[3],53.9 µM (active)
same,outcome,[9],inactive
O=NN1CCCCCC1,outcome,[1],inactive
same,outcome,[5],inactive
same,outcome,[8],inactive
same,outcome,[7],inactive
same,outcome,[9],inactive
N#Cc1ccccc1Cl,outcome,[1],inactive
same,outcome,[2],inactive
same,outcome,[3],inactive
Cc1cc(SCc2sc(-c3ccc(C(F)(F)F)c(F)c3)nc2C)ccc1OCC(=O)O,AC50,[1],9.54 µM (active)
same,AC50,[3],25.2 µM (active)
same,outcome,[4],inactive
same,outcome,[9],inactive
CC(C)CC(C)(c1ccc(O)cc1)c1ccc(O)cc1,AC50,[1],5.37 µM (active)
same,AC50,[3],8.52 µM (active)
same,outcome,[9],inactive
CCCCOC(=O)COC(=O)c1ccccc1C(=O)OCCCC,outcome,[10],inactive
same,outcome,[5],inactive
same,outcome,[2],inactive
same,outcome,[3],inactive
same,outcome,[4],inactive
same,outcome,[7],inactive
same,outcome,[9],inactive
OCCCCO,outcome,[1],inactive
same,outcome,[4],inactive
same,outcome,[7],inactive
same,outcome,[6],inactive
BrCC(Br)c1ccccc1 (configuration not stated),outcome,[1],inactive
same,outcome,[8],inactive
same,outcome,[7],inactive
same,outcome,[9],inactive
NNCCO,outcome,[1],inactive
same,outcome,[3],inactive
same,outcome,[4],inactive
CC(C)[N+](=O)[O-],outcome,[1],inactive
same,outcome,[3],inactive
same,outcome,[4],inactive
same,outcome,[7],inactive
same,outcome,[9],inactive
CCC[CH2][Sn]([CH2]CCC)([CH2]CCC)[CH2]CCC,AC50,[1],4.44 µM (active)
same,outcome,[3],inactive
same,outcome,[4],inactive
same,outcome,[9],inactive
CN(N=O)C(N)=O,outcome,[1],inactive
same,outcome,[3],inactive
same,outcome,[4],inactive
same,outcome,[7],inactive
same,outcome,[9],inactive
CCOC(=O)CCN(SN(C)C(=O)Oc1cccc2c1OC(C)(C)C2)C(C)C,outcome,[10],inactive
same,outcome,[5],inactive
same,outcome,[2],inactive
same,outcome,[3],inactive
O=S(=O)(F)C(F)(F)C(F)(F)C(F)(F)C(F)(F)F,outcome,[1],inactive
same,outcome,[3],inactive
same,outcome,[8],inactive
same,outcome,[7],inactive
same,outcome,[6],inactive
Cc1cc(C)cc(C)c1,outcome,[1],inactive
same,outcome,[3],inactive
same,outcome,[4],inactive
same,outcome,[7],inactive
CN(C)C(=S)S,outcome,[1],inactive
same,outcome,[3],inactive
same,outcome,[4],inactive
same,outcome,[7],inactive
O=C(O)COc1cc(Cl)c(Cl)cc1Cl,outcome,[1],inactive
same,outcome,[3],inactive
same,outcome,[8],inactive
same,outcome,[4],inactive
same,outcome,[9],inactive
CCN(CCO)CCO,outcome,[1],inactive
same,outcome,[3],inactive
same,outcome,[7],inactive
same,outcome,[9],inactive
O=C(CBr)c1ccc(O)cc1,outcome,[1],inactive
same,outcome,[3],inactive
same,outcome,[4],inactive
same,outcome,[6],inactive
CC(C)N(C(=O)CCl)c1ccccc1,AC50,[1],51.7 µM (active)
same,AC50,[3],47.9 µM (active)
same,outcome,[8],inactive
same,outcome,[9],inactive
C[As+](C)(C)CC(=O)[O-],outcome,[1],inactive
same,outcome,[3],inactive
same,outcome,[7],inactive
same,outcome,[9],inactive
CCCCCCCCBr,outcome,[1],inactive
same,outcome,[3],inactive
same,outcome,[4],inactive
same,outcome,[7],inactive
same,outcome,[9],inactive
CCCCCCCCCCCCCCC(Br)C(=O)O (configuration not stated),AC50,[1],162 µM (active)
same,outcome,[4],inactive
same,outcome,[7],inactive
same,outcome,[9],inactive
